The supplement of paper PMC11732987, “Enantioselective OTUD7B fragment discovery through chemoproteomics screening and high-throughput optimisation” (Communications Chemistry, 2025)

Assays:
Experiment in all cases: log2 ratio of Biotin-Ahx-Ub-VS probe labelling (fragment/DMSO); higher = less target engagement (more negative = stronger competition), active = hit call of the paper (q ≤ 0.05, log2 ratio ≤ -1)
Details in all cases: compound concentration: 200 uM; treatment time: 3 h
[1] = target: USP34 (UniProt Q70CQ2)
Procedure, shortened: (§1)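 Labelling with Biotin-Ahx-Ub-VS (0.5 µM final, 1 h) followed a 3 h triplicate treatment of HEK293T lysate (495 µg per sample, Tris/CHAPS/IGEPAL buffer with protease inhibitors) with fragment at 200 µM or vehicle. Labelled DUBs were NeutrAvidin-enriched, digested with LysC and trypsin, and run by diaPASEF LC-MS/MS. The values, average log2 fragment/vehicle ratios by unpaired t-test, come from global-median-normalised Spectronaut label-free quantities. Proteins with ≥2 unique peptides were used.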

[2] = target: T1, USP36 (UniProt Q9P275)
T1 sequence (whole entry): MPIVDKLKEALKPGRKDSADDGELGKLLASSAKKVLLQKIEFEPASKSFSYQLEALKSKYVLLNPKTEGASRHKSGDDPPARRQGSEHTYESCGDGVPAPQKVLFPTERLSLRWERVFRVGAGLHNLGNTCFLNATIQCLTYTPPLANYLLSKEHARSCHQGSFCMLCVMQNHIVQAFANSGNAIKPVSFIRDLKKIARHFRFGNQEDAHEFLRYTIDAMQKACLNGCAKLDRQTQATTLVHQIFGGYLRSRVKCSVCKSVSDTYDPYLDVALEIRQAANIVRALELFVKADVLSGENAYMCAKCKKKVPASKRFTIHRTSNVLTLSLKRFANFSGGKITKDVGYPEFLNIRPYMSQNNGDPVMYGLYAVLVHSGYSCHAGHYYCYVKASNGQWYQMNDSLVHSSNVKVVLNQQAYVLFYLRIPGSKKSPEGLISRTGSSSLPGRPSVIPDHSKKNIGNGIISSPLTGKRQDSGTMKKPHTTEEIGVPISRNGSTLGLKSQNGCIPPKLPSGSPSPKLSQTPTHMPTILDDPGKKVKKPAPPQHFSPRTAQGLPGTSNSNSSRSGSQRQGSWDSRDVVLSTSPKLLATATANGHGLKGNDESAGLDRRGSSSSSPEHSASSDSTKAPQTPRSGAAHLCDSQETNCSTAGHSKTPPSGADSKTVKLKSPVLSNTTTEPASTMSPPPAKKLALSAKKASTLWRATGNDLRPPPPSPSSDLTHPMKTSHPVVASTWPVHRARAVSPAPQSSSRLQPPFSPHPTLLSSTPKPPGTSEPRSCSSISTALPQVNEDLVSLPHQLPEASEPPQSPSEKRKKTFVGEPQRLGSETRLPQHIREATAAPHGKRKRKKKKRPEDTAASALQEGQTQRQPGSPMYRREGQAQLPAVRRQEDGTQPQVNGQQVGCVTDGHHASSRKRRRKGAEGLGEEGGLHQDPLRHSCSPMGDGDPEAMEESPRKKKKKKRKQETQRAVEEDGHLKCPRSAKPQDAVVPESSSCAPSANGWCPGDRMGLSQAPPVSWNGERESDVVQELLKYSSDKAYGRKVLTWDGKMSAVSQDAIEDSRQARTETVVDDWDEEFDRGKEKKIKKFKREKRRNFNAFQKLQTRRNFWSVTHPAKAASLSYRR
Procedure, shortened: as §1

[3] = target: T2, USP38 (UniProt Q8NB14)
T2 sequence (whole entry): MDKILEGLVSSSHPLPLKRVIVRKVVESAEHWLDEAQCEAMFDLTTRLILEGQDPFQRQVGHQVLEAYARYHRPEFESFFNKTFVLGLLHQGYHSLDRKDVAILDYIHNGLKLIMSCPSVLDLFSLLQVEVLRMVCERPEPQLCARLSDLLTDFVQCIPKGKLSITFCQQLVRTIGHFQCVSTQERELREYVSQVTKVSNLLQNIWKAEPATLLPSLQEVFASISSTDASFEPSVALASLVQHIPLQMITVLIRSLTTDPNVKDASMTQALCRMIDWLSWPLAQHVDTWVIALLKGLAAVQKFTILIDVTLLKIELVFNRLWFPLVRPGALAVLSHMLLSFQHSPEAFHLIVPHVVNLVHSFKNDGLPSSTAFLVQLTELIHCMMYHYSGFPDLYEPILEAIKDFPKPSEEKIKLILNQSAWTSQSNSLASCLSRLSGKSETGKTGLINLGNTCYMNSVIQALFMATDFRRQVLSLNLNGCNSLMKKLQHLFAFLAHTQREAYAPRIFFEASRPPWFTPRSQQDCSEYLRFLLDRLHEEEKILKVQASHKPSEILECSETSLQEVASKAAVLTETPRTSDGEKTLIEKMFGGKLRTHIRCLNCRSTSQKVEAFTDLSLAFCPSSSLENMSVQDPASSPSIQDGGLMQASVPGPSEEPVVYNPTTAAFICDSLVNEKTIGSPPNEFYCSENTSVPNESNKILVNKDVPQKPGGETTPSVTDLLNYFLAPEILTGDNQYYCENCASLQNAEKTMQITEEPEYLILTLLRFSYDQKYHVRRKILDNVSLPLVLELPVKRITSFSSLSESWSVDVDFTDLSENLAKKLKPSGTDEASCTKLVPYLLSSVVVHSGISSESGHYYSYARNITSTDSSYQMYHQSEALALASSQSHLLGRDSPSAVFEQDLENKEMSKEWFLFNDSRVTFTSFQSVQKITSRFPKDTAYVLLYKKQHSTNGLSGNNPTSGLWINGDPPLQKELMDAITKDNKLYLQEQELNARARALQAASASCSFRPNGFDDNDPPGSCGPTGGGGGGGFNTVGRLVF
Procedure, shortened: as §1

[4] = target: T3, USP39 (UniProt Q53GS9)
T3 sequence (whole entry): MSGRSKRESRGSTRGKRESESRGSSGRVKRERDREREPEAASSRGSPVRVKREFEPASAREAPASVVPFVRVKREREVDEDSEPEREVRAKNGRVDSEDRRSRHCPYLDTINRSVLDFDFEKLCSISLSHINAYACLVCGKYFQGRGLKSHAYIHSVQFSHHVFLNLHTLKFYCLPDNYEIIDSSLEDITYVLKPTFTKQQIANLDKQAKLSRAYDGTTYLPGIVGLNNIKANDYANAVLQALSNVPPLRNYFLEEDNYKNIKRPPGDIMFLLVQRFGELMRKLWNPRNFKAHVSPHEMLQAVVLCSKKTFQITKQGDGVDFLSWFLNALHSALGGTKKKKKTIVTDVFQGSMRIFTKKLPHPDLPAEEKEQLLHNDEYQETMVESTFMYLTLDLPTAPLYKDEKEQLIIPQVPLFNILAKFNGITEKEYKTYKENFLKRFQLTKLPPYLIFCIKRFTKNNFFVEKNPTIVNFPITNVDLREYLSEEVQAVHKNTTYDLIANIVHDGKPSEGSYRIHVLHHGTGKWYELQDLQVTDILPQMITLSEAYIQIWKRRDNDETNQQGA
Procedure, shortened: as §1

[5] = target: T4, USP4 (UniProt Q13107)
T4 sequence (whole entry): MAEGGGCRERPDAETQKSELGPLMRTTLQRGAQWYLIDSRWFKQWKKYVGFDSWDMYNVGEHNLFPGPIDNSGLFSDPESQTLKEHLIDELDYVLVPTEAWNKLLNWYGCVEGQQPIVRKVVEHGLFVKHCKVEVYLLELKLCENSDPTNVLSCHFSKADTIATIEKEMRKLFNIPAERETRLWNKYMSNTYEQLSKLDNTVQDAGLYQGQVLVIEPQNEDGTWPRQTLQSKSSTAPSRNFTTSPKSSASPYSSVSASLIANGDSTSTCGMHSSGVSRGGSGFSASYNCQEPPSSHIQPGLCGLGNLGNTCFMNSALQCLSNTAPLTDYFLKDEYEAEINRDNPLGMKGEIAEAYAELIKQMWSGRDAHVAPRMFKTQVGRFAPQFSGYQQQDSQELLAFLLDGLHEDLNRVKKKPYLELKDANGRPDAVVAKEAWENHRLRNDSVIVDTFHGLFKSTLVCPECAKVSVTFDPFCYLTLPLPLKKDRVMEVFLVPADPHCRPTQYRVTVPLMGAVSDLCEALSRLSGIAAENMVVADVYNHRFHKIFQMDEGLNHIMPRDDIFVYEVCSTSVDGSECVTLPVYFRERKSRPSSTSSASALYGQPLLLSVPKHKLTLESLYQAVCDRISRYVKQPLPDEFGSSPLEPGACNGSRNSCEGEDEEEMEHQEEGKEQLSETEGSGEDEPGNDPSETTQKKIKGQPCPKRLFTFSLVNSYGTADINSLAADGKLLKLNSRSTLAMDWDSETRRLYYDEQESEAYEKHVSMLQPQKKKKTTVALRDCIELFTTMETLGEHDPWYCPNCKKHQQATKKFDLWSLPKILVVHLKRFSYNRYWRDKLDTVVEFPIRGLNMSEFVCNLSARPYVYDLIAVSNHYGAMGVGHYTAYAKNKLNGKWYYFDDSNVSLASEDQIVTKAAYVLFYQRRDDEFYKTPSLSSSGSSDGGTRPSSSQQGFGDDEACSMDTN
Procedure, shortened: as §1

Measured: log2 ratio of Biotin-Ahx-Ub-VS probe labelling

USP34, sequence (Q70CQ2 whole entry, the tested form may be a part): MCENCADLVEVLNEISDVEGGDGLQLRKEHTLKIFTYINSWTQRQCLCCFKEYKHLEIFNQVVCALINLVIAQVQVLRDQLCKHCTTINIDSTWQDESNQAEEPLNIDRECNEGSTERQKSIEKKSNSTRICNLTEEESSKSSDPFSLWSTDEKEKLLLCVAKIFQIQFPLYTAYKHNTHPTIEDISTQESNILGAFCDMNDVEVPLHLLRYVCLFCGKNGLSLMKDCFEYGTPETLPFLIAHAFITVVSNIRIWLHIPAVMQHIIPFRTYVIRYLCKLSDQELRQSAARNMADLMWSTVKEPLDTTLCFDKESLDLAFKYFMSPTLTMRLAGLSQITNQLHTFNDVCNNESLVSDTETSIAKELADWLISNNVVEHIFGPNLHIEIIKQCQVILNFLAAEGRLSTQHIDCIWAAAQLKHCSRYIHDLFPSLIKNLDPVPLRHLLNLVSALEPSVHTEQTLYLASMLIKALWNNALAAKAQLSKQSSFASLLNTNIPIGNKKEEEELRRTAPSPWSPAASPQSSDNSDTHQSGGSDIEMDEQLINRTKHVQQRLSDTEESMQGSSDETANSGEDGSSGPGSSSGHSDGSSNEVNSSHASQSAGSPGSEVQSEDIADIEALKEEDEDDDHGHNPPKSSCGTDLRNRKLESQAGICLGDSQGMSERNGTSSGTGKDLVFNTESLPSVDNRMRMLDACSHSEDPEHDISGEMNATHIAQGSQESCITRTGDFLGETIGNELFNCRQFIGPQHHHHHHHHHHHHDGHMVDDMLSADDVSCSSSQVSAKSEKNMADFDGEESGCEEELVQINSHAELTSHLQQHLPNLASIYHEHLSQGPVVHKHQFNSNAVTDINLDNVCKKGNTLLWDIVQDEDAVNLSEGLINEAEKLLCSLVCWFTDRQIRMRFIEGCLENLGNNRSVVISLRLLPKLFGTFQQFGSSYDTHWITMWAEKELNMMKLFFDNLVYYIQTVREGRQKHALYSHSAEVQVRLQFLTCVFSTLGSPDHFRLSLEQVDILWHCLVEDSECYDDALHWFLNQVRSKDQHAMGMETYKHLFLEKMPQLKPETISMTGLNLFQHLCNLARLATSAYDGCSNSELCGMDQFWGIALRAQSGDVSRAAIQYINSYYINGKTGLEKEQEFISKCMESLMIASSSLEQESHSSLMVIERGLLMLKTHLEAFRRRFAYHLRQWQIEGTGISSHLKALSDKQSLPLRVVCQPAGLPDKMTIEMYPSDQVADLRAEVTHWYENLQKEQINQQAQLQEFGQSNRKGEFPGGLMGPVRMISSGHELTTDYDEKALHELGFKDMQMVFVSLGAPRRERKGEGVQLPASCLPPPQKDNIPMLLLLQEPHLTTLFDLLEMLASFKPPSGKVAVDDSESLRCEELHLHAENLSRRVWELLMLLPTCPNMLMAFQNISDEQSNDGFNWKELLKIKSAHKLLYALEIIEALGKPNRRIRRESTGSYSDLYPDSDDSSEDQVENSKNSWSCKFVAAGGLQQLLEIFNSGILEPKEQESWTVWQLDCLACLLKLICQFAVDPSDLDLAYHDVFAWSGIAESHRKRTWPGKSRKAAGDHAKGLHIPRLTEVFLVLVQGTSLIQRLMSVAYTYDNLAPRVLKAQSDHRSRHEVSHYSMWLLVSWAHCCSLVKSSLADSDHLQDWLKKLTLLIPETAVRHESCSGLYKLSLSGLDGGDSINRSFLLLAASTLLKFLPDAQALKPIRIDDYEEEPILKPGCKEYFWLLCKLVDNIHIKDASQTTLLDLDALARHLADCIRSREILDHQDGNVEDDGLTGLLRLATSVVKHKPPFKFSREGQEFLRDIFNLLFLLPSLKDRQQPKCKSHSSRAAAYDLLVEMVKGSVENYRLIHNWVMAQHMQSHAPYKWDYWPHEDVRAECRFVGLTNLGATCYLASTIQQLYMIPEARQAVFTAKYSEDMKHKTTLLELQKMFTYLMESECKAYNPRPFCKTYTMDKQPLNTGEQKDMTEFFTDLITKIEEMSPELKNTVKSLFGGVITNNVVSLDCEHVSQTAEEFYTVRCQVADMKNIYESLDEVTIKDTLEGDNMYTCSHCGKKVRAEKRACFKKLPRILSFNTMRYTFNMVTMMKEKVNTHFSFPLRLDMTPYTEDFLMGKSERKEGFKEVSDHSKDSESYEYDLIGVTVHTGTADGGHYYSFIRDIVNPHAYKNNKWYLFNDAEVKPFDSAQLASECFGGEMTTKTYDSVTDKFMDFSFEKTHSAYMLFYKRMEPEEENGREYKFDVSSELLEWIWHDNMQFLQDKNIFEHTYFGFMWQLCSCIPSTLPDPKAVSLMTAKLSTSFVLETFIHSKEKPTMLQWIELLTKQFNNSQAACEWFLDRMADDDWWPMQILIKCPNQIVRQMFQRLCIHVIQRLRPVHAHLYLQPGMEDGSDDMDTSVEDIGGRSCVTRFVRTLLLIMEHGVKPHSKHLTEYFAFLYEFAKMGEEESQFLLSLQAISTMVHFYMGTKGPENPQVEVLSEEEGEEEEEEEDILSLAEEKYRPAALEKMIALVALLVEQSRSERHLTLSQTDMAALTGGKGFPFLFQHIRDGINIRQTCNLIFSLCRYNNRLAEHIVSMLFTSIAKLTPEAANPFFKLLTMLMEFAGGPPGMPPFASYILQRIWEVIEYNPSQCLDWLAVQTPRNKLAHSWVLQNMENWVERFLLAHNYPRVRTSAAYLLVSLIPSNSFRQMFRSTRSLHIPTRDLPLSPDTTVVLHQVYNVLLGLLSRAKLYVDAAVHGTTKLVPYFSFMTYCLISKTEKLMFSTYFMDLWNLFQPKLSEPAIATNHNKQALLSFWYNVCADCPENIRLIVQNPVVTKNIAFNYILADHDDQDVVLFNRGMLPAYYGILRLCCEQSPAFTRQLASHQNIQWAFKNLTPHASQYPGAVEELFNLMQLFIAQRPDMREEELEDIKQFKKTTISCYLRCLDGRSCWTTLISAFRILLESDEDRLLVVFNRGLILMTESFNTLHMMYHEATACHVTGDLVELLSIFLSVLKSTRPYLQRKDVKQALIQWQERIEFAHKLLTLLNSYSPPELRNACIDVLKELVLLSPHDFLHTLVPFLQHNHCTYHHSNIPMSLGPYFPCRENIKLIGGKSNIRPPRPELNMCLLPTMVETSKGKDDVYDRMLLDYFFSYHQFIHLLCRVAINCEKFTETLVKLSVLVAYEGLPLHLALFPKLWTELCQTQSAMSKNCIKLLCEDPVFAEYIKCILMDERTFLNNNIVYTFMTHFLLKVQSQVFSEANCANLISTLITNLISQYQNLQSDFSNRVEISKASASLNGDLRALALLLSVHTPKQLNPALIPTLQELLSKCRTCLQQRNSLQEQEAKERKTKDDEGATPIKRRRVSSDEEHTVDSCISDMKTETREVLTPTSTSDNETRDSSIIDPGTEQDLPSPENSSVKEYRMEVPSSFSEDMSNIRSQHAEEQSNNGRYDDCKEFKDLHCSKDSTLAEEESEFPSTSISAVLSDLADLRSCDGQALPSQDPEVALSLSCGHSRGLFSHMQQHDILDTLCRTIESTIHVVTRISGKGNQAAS

Cc1cc(CC(C)NC(=O)CCl)n[nH]1 (stereo not given)
inactive: [1] -0.00217 | [2] -0.0115 | [3] -0.279 | [4] -0.196 | [5] -0.0597
